Measured values taken from PubChem BioAssay AID1628 (Sanford-Burnham Center for Chemical Genomics, 2009).
Hit rate of the full screen: of about 190,000 compounds, about 930 (0.49%) were called active. The list shows a part of the results. Potency and affinity values are given separately. Values without a mark were called inactive.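 The calls were made as follows: active = z-score of insulin promoter reporter brightness in nuclei below -3 at 5 µM, with at least 500 cells counted; inconclusive = wells with under 500 cells, flagged as toxic or sparse; inactive = the rest.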

Assay: decrease of insulin promoter-GFP reporter – imaging, high-content screening, mouse beta cells (AID 1628)
Conditions: MIN6 insulin promoter GFP reporter, at 5 µM, hits give low values

SMILES	z-score
CCCN1CC=C2C(C#N)=C(N)C(C#N)(C#N)C(c3cc(OC)ccc3OC)C2C1 (stereo unspecified)	15.3
COc1ccc(/C=C2/SC(=O)N(CCNC(=O)C3CCCN3C(=O)c3cccs3)C2=O)cc1 (stereo unspecified)	-4.56 (active)
CCN(CC)S(=O)(=O)c1cccc(-c2nnc(SCCCC(=O)c3ccc(F)cc3)o2)c1	-4.17 (active)
Cn1cc(/C=C2\SC(=S)N(NC(=O)c3ccccc3)C2=O)c2ccccc21	6.71
COc1ccccc1C(c1nnnn1Cc1ccccc1)N1CCN(c2nc3ccccc3s2)CC1 (stereo unspecified)	-5.06 (active)
COC(=O)c1nc2ccccn2c1F	2.02
CCN1C=CC2=C(C#N)C(N)C(C#N)(C#N)C(c3ccccc3C(F)(F)F)C2C1 (stereo unspecified)	11
Cc1ccc(-c2ccc(/C=C(\C#N)C(=O)Nc3cc(C)nn3-c3ccccc3)o2)cc1	3.08
N#C/C(=C/c1ccc(N2CCCCC2)o1)c1cccc(F)c1	14.6
C=CCNC(=O)C1CCN(S(=O)(=O)c2ccc(Br)cc2)CC1	3.14
O=C(NN=C1CCN(Cc2ccccc2)CC1)c1cccc(S(=O)(=O)Nc2ccccc2Cl)c1	3.03
COC(=O)c1cccc(N2C(=O)c3cccnc3C2=O)c1	0.1
CC(CNCC1CCCO1)COc1cccc2ccccc12 (stereo unspecified)	-4.31 (active)
CCCN1C(=O)/C(=C/c2c(N3CCNC(=O)C3CC(=O)OC)nc3c(C)cccn3c2=O)SC1=S (stereo unspecified)	6.46
O=C(Oc1ccc2ccccc2c1)c1ccco1	-0.59
COc1ccc(-c2cc(C(F)F)n3ncc(C(=O)NCC4CCCO4)c3n2)cc1 (stereo unspecified)	-5.37 (active)
CCN(CC)c1ccc(/C=C/C(=O)c2ccc(Br)cc2)cc1	8.04
Cc1nn(Cc2ccccc2Cl)c2sc(C(=O)NCCCn3ccnc3)cc12	-4.53 (active)
CCOC(=O)C(C(C)=O)C(c1ccc(OCCC(C)C)cc1)C(C(C)=O)C(=O)OCC (stereo unspecified)	0.98
COc1ccc(OCC(=O)Nc2ccc(S(=O)(=O)Nc3cc(C)nc(C)n3)cc2)cc1	3.12
CCCN(CCC)S(=O)(=O)c1ccc(C(=O)OCCN2C(=O)c3cccc4c(N5CCOCC5)ccc(c34)C2=O)cc1	6.18

SMILES	z-score
N#Cc1ccc(-c2ccccc2)nc1SCC(=O)c1cccc(Cl)c1	4.3
CCOC(=O)c1sc(NC(=O)c2sccc2C)cc1C	3.1
NC(=S)n1[nH]c(-c2ccc([N+](=O)[O-])cc2)c(N=Nc2cccc(Cl)c2)c1=O	-3.23 (active)
CCCCCCCCCCCC(=O)c1c(O)cccc1O	-0.04
COCCn1cc(C(=O)NCc2ccco2)c2c3ccccc3n(C)c2c1=O	2.09
Cc1sc2ncn(CC(=O)NCCCC(=O)N3CCN(c4ncccn4)CC3)c(=O)c2c1C	-4.71 (active)
CCCN1C(=O)/C(=C\C=C2\N(CC)c3ccccc3C2(C)C)SC1=S	17.2
CCN(C(=O)COC(=O)c1cccnc1Nc1cccc(C(F)(F)F)c1)C1CCS(=O)(=O)C1 (stereo unspecified)	-4.37 (active)
COc1ccccc1Nc1nc(Cl)c(C=O)s1	3.19
Cc1cn(S(=O)(=O)c2ccc(Br)c3ccccc23)cn1	-4.36 (active)
CC(=O)Nc1ccc2nc(NC(=O)COc3cccc(C)c3)sc2c1	1.98
Cc1nc2ccc(NC(=O)c3cc(S(=O)(=O)N4CCOCC4)ccc3C)cc2s1	-3 (active)
O=C(Nn1c(-c2ccccc2)nc2ccccc2c1=O)c1ccco1	-0.06
CN(C)c1ccc(C(=O)c2ccc(N(C)C)c3ccccc23)cc1	-5.22 (active)
O=C(c1ccco1)N1CCN(C(=O)N2c3ccccc3Sc3ccccc32)CC1	-3.22 (active)
CC(=O)OCCCN1C(=O)c2ccc(Br)cc2C1=O	1.19
CCCOC(=O)C1=C(C)NC2=C(C(=O)CCC2)C1c1cccc(OC)c1OC (stereo unspecified)	-0.62
Cc1nnsc1C(=O)N/N=C/c1ccc2ccccc2c1O	-4.07 (active)
O=c1c2nnn(Cc3ccccc3)c2ncn1C/C=C/c1ccccc1	-5.83 (active)
COc1ccccc1NS(=O)(=O)c1cc(NC(=O)c2ccc(=O)[nH]c2)ccc1N1CCOCC1	-4.48 (active)
O=C(NCCCN1CCCCCC1)C1CC(=O)N(C2CCCC2)C1 (stereo unspecified)	4.02

SMILES	z-score
O=C(NCC1CCCO1)C1CCN(S(=O)(=O)N2CCCC2)CC1 (stereo unspecified)	3.58
CCC(=O)NC(Nc1ncc(C)s1)(C(=O)OC)C(F)(F)F (stereo unspecified)	0.55
COCCNC(=O)c1ccc2ccccc2n1	1.76
COc1ccc(C)cc1NC(=O)COC(C)=O	3.48
CN1/C(=C/C=C(C#N)C#N)C=Cc2ccccc21	5.52
CN(C)/C=C1/Nc2ccccc2C1=O	4.71
COc1cc(NC(=O)CN(C)Cc2ccc(OC(F)F)cc2)c(C)cc1[N+](=O)[O-]	-4.52 (active)
CCCCSc1nnc(CCCCCNC(=O)OC(C)(C)C)o1	-4.83 (active)
O=C(CSc1nc2[nH]ncc2c(=O)n1-c1ccccc1)NCCc1ccccc1	2.5
O=C(Nc1ccccc1)C(O)C(O)C(=O)Nc1ccccc1 (stereo unspecified)	-0.63
CCCCCn1c(=O)c(-c2nc3ccccc3[nH]2)c(O)c2ccccc21	-5.3 (active)
Cc1nc(NC(=O)COC(=O)CCS(=O)(=O)c2ccccc2Cl)c(Cl)cc1Cl	4.24
CCOC(=O)CC1C(=O)NCCN1c1nc2c(C)cccn2c(=O)c1/C=C1\SC(=S)N(C(C)CC)C1=O (stereo unspecified)	9.72
CCn1c(NCCc2ccc(OC)c(OC)c2)nc2c1c(=O)n(C)c(=O)n2C	-5.44 (active)
CCN1CCN(c2cc(C)c3cc(NC(=O)Cc4ccccc4OC)ccc3n2)CC1	-4.89 (active)
O=C(CCSc1ccc(Cl)cc1)NN=C1CCCCCC1	3.37
Cc1ccc2c(c1)cc(CN(Cc1ccc3c(c1)OCO3)S(=O)(=O)c1ccccc1)c1nnnn12	-3.75 (active)
NC(=O)CCN1CCN(CCOC2Cc3cc(Cl)ccc3Sc3ccccc32)CC1 (stereo unspecified)	-4.24 (active)
Cc1ccc(S(=O)(=O)c2cccc(S(=O)(=O)N3CCCC3)c2)cc1S(=O)(=O)N1CCCC1	3.05
